For some of these results: Measured potencies and affinities stand elsewhere.

Set-up in all cases: scale not given: direction of the effect not stated beside the values
The target of assay [1] is Protein translocase subunit SecA (Escherichia coli (strain K12)) (UniProt P10408). The experiment in a line: Assay to Identify E. coli SecA ATPase Inhibitors. Type of assay: functional. The following applies: 30 µM.
For assay [2], the target named is T1, Ubiquitin-activating enzyme e1, putative (Leishmania donovani (strain BPK282A1)) (UniProt E9BSI1).
T1 sequence (whole entry): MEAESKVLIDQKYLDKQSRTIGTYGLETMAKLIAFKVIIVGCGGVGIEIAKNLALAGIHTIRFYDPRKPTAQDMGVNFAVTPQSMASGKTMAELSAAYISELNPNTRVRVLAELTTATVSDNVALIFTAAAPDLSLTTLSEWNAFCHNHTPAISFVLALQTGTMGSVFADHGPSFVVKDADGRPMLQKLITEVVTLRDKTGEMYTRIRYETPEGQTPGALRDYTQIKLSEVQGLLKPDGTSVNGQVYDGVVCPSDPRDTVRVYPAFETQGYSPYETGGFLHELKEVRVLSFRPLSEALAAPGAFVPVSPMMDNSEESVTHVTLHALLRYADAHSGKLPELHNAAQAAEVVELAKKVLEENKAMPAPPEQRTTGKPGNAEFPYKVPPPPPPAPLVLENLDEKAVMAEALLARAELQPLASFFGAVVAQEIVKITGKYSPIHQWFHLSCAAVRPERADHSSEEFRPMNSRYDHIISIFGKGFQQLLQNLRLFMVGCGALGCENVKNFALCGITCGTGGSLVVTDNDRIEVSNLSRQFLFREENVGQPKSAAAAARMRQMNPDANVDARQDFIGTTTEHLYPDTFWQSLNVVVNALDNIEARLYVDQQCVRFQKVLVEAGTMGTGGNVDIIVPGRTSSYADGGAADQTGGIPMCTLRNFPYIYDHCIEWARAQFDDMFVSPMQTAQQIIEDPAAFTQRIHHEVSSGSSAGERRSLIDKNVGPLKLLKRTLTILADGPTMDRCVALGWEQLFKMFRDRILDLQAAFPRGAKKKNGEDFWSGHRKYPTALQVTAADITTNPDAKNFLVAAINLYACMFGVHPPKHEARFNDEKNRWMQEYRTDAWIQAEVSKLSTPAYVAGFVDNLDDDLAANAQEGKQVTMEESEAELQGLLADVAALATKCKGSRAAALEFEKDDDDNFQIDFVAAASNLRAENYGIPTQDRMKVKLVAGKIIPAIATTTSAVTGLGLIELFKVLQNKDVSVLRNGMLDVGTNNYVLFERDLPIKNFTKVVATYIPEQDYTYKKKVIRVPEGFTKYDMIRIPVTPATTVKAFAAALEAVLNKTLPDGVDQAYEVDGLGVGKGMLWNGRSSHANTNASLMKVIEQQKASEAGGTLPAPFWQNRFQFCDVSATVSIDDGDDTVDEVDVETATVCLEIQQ
Description: Leishmania donovani Ubiquitin Activating Enzyme (LdE1). To be noted: 30 µM. Type of assay: functional.

Assay [3] addresses AMP-activated protein kinase, AMPK (Homo sapiens) (UniProt P54646+O43741+P54619+Q9UGJ0+Q9Y478+Q13131+Q9UGI9). The experiment in a line: AMP-dependent Kinase enzyme assay. An in vitro enzyme assay that detects ADP turnover that is directly proportional to AMPK activity. This uses naive AMPK that is activated during the assay with MK-8722. To be noted: 30 µM. Type of assay: functional.

For assay [4], the target named is Sialic acid-binding Ig-like lectin 9 (Homo sapiens) (UniProt Q9Y336). Description: Hs-Siglec9 ALPHAscreen SOP 20170721. To be noted: 10 µM. For orientation: Alpha assays give light when donor and acceptor beads are brought close together.
The subject of assay [5] is Trypanosoma cruzi. The experiment in a line: Trypanosoma cruzi phosphomannomutase and mannose-1-phosphate guanylyltransferase assay. To be noted: 10 µM. Format: functional.
The target in assay [6] is T2, Arginase-2, mitochondrial (Homo sapiens) (UniProt P78540).
T2 sequence (whole entry): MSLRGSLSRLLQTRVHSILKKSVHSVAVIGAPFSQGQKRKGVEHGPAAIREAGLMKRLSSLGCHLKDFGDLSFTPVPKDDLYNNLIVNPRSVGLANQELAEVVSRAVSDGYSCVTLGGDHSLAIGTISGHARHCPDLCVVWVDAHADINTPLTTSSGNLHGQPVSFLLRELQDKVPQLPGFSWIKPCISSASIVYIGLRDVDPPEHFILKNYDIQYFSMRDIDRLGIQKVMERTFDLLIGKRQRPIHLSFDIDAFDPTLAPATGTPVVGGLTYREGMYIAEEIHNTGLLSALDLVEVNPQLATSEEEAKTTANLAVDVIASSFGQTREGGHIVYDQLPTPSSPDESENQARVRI
The experiment in a line: in vitro enzyme assay to detect the production of urea directly proportional to the activity of Arginase II. Also: in the data most compounds retested in dose-response had high values. Format: functional. The following applies: 33.3 µM.

Assay [7] has as its target T3, Proteasome subunit beta (Trypanosoma cruzi) (UniProt O96673).
T3 sequence (whole entry): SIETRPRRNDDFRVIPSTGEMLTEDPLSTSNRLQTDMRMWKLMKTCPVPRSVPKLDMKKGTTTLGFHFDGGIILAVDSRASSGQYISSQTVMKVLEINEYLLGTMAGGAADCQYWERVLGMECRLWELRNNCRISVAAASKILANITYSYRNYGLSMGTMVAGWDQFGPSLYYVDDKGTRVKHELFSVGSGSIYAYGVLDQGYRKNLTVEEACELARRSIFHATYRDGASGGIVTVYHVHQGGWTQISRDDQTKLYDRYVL
Description: Trypanosoma cruzi proteasome chymotrypsin-like activity (TcProtChymo) assay. Also: in the data most compounds retested in dose-response had high values. Format: functional. The following applies: 9.37 µM.

The species entered for assay [8] is Homo sapiens. The experiment in a line: To identify inhibition of the IFN signalling (Jak-Stat) pathway via expression of an eGFP reporter gene under the control of an IFN-stimulated response element (ISRE) containing MxA promoter. To be noted: 30 µM. Format: functional.
Assay [9] concerns the target T4, Tyrosyl-tRNA synthetase, putative (Trypanosoma cruzi (strain CL Brener)) (UniProt Q4DSP6).
T4 sequence (whole entry): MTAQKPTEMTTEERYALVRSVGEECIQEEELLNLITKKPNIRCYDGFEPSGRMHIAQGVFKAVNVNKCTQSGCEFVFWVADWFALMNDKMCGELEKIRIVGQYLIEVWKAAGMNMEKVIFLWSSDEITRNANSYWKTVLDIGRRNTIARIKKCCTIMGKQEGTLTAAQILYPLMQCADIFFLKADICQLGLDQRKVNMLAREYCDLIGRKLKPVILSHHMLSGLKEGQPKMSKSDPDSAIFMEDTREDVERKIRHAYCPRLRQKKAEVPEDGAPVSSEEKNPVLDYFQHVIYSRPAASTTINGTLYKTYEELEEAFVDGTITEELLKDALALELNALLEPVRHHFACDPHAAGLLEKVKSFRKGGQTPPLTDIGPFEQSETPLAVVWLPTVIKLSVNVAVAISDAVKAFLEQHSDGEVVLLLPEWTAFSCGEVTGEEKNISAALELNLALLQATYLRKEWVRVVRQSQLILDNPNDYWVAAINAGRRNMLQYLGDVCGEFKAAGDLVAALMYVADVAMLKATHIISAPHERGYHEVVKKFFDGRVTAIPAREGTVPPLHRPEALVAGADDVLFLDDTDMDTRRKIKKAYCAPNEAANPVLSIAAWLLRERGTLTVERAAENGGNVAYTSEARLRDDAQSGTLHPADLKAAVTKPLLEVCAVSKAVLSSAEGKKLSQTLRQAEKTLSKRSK
The experiment in a line: Trypanosoma cruzi tyrosyl tRNA synthetase (TcYRS) _High Tyrosine SOP. Also: in the data most compounds retested in dose-response had high values. Type of assay: functional. The following applies: 30 µM.

In assay [10] the target is T4, Tyrosyl-tRNA synthetase, putative (Trypanosoma cruzi (strain CL Brener)). The experiment in a line: Trypanosoma cruzi tyrosyl tRNA synthetase (TcYRS) SOP. Format: functional. The following applies: 30 µM.
Assay [11] has as its target Chromo domain-containing protein 1 (Saccharomyces cerevisiae (strain ATCC 204508 / S288c) (Baker's yeast)) (UniProt P32657). Description: ScCHD-1 Enzyme Inhibition Assay. Also: in the data most compounds retested in dose-response had high values. To be noted: 30 µM. Type of assay: functional.

Sequence of Sialic acid-binding Ig-like lectin 9 (Homo sapiens) (Q9Y336 whole entry): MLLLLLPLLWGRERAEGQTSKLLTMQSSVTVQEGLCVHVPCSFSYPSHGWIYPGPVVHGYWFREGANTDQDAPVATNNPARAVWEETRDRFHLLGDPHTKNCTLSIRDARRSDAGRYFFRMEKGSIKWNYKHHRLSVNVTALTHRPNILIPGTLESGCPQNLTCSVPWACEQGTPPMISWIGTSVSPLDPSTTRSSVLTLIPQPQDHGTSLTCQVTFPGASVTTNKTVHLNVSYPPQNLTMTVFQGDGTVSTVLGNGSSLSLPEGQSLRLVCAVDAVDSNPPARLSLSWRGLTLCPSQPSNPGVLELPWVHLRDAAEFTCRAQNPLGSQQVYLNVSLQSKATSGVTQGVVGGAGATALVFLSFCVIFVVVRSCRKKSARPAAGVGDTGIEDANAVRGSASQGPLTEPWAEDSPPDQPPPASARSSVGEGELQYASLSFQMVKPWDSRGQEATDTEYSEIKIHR
Sequence of Protein translocase subunit SecA (Escherichia coli (strain K12)) (P10408 whole entry): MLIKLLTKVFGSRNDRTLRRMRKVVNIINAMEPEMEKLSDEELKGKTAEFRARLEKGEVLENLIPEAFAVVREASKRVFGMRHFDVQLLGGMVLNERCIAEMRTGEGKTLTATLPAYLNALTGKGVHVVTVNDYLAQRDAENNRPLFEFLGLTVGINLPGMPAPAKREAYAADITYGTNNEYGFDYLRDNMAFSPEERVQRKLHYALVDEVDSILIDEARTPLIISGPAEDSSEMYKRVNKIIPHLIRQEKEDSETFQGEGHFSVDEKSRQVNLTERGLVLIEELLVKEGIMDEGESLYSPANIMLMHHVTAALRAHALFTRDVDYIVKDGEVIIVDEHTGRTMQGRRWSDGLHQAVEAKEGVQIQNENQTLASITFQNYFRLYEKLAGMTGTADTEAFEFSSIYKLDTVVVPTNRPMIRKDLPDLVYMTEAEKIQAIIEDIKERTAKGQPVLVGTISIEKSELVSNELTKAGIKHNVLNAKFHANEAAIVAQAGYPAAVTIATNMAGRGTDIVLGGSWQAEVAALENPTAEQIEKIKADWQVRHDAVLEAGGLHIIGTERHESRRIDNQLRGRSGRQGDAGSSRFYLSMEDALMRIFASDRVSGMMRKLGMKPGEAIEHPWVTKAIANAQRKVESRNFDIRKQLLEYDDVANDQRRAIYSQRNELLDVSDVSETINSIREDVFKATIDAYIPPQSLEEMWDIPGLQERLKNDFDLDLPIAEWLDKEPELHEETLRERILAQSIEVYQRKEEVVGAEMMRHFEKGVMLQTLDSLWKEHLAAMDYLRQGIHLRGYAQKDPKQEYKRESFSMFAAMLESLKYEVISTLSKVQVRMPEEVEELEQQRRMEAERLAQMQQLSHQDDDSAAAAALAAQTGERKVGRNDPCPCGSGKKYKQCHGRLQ
Sequence of Chromo domain-containing protein 1 (Saccharomyces cerevisiae (strain ATCC 204508 / S288c) (Baker's yeast)) (P32657 whole entry, the tested form may be a part): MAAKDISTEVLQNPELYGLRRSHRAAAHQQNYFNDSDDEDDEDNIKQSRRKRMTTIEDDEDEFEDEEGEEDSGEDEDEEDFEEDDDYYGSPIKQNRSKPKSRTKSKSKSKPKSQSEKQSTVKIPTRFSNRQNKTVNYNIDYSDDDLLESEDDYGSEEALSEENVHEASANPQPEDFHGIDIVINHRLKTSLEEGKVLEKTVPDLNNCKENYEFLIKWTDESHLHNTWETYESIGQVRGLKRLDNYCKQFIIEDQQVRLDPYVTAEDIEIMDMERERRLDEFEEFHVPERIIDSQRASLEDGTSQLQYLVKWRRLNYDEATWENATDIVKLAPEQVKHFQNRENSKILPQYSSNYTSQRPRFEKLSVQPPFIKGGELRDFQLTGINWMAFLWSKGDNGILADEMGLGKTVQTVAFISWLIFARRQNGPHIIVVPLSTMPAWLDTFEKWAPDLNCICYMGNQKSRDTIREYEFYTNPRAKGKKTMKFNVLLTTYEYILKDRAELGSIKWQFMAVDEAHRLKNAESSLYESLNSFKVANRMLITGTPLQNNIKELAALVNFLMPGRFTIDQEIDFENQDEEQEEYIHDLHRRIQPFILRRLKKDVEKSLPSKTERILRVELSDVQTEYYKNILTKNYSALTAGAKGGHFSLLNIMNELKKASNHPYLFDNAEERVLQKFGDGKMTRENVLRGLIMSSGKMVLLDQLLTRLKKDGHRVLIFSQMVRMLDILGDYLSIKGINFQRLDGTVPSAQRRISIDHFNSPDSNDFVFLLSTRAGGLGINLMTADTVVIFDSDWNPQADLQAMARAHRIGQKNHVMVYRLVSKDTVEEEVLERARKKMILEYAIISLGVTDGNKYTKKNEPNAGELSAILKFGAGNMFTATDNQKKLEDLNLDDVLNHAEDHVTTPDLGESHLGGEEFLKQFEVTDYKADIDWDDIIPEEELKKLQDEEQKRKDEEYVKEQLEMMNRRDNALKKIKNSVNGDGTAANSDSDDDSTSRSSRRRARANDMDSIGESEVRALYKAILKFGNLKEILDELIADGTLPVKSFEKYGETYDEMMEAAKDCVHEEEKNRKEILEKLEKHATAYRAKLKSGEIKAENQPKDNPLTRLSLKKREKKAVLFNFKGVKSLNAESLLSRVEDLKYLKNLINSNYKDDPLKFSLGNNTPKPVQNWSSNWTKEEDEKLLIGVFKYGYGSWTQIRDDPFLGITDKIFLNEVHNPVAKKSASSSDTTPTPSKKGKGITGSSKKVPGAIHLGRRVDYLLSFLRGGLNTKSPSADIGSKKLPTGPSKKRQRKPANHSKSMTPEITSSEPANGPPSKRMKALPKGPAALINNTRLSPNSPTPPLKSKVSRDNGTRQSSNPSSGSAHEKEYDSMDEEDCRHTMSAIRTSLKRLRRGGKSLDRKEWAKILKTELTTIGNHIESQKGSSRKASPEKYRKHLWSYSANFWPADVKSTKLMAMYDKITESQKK

`Cc1cccc(CN2CCc3ncnc(N4CCOCC4)c3CC2)n1`: the Percent Effect in assay [1] was -4.12%; in assay [2], -5.48%; in [3] it was 1.75%; in assay [4], -1.38%; in assay [5] it was -1.39%; in assay [6], 3.59%. The Percent Effect in assay [7] was 4.2%; in [8], 20.4%; in [9], -1.04%; in assay [10], 1.24%; in assay [11], -0.552%.

As for `CCOc1cccc2c1OCC(C(=O)NS(=O)(=O)c1ccc(Cl)cc1)=C2`, the Percent Effect in assay [1] was -8.58%; in [2] it was -2.7%; in assay [3] it was 102%; in [4], 7.55%; in [5] it was -5%; in assay [6], -5.61%. The Percent Effect in assay [7] is -2.52%; in [8], 18.9%; in assay [9] it was -23.1%; in [10], -33.3%; in assay [11], -6.64%.

With `CN(C)C(=O)c1cnc2n1CCN(Cc1ccccc1)C2`, the Percent Effect in assay [1] was 1.01%; in assay [2], 13.3%; in assay [3], 6.19%; in [4] it was -6.07%; in assay [5] it was -7.87%; in assay [6], 8.62%. The Percent Effect in [7] was 15.2%; in assay [8], 0.000462%; in assay [9] it was 3.19%; in assay [10] it was 8.97%; in assay [11], -5.59%.

Turning to `CCc1noc(C(C)N(C)CC(=O)Nc2ccc(C)cc2)n1` (stereo not drawn), the Percent Effect in assay [1] was -4.41%; in assay [2], 0%; in assay [3], 2.85%; in assay [4] it was 1.79%; in assay [5], -2.55%; in [6] it was -0.455%. Moreover, the Percent Effect was -0.887% in [7]; -0.282% in [8]; -1.07% in [9]; -2.5% in [10]; 2.11% in assay [11].

On to `CN(C)CCNC(=O)c1cnc2c(c1)nc(-c1ccccc1Cl)n2C`, for which the Percent Effect in assay [1] is -0.258%; in assay [2], 8.11%; in assay [3], -1.84%; in assay [4], 30.9%; in assay [5] it was 3.81%; in assay [6], 1.74%. Also, the Percent Effect in assay [7] is 9.36%; in [8] it was 17.4%; in [9], 7.53%; in assay [10], 16.1%; in assay [11], -5.45%.

Turning to `Cn1cc(CN2CC[C@H]3O[C@H](C(=O)NCc4ccco4)CC[C@H]32)cn1`, the Percent Effect in assay [1] was -0.286%; in assay [2], 5.33%; in assay [3] it was -3.22%; in assay [4] it was -1.09%; in [5], -7.14%; in assay [6], -53.2%. For the same compound, the Percent Effect in assay [7] was 6.67%; in [8], -2.52%; in assay [9], 1.04%; in [10], 12.5%; in [11], -5.84%.

For the compound `CN(CCO)Cc1nnc(C2CCN(C3CCCCC3)CC2)n1C`, the Percent Effect in [1] is -3.52%; in assay [2] it was 8%; in assay [3] it was 0.423%; in [4] it was -0.412%; in assay [5], -3.41%; in assay [6], 2.08%. The Percent Effect in assay [7] was 18.1%; in assay [8] it was 10.8%; in assay [9], 2.73%; in assay [10], 11.1%; in [11] it was -6.36%.

For `CN1CCCc2cc(CNC(=O)c3ccncc3)ccc21`, the Percent Effect in [1] is -3.56%; in [2] it was 19%; in assay [3], 22.6%; in assay [4], -0.0483%; in assay [5], 1.54%; in [6] it was -1.94%. For the same compound, the Percent Effect was 21.4% in assay [7]; 28.5% in [8]; 2.08% in assay [9]; 17.7% in assay [10]; -25.8% in assay [11].
